About 9,100 (2.5%) of roughly 360,000 compounds were called active. Another 4% or so got no clear call; they are omitted. Rule as the data show it: active = max response below about -50%; inconclusive = no clear call, values can overlap the other calls; inactive = above that. Shown is part of a subset that was picked to be rich in actives.
biological target: D(3) dopamine receptor (Homo sapiens) (UniProt P35462); test: qHTS of D3 Dopamine Receptor Antagonist: qHTS; settings: D3R cells, DiscoveRx beta-arrestin luminescence, antagonist mode; active compounds read low
Sequence (P35462 whole entry, looked up): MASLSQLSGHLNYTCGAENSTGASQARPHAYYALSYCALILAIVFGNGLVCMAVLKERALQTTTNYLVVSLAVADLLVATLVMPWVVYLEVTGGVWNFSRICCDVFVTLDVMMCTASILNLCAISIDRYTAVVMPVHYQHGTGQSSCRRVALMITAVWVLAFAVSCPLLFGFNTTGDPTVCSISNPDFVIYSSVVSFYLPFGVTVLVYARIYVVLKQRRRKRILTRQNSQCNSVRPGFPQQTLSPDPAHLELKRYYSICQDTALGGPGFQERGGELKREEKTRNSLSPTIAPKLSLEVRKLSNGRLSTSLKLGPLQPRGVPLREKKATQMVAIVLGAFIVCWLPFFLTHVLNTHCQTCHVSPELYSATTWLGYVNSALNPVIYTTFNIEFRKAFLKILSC
How it was run: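 Cells plated overnight at 1500 cells/well, then exposed to library compounds with dopamine controls for 90 minutes at 37 degrees C. DiscoveRx reagent added for 30–60 minutes at room temperature; luminescence read, quantitative HTS format.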
% is scaled to controls: 0 for no effect and ±100 for the full control effect.

Compound | max response, negative = inhibition
OC(COCC1COc2ccccc2O1)CN1CCN(c2ccc(F)cc2)CC1 (centres undefined) | -58.5% (active)
COc1ccc(OC)c(C(=O)c2ccc(C(=O)N3CCN(Cc4csc(C)n4)CC3)cc2)c1 | -18% (inactive)
C=C1C(=O)[C@]23C[C@H]1CCC2[C@@]1(C)C(C[C@@H]3O)[C@](C)(C(=O)O)CC[C@@H]1O (some centres undefined) | -16.7% (inactive)
O=C(Nc1cccc2cccnc12)c1ccc2sc([C@H]3C[C@H](O)[C@@H](CO)O3)nc2c1 | 119% (inactive)
CC(C)(COC(=O)Nc1ccccc1)COC(=O)Nc1ccccc1 | -25.8% (inactive)
S=C(NN=C1CCN(Cc2ccccc2)CC1)NC1CCCCC1 | -1.61% (inactive)
COc1ccc(NS(=O)(=O)c2ccc(Oc3c(C#N)cccc3C#N)cc2)cc1 | 0.938% (inactive)
COc1ccc(NC(=O)[C@H](NC(=O)[C@@H]2Cc3ccccc3CN2)c2ccccc2)cc1 | -97.8% (active)
CCCCCCN1CCN(C2CN(Cc3cn(CCCCCC)nn3)S(=O)(=O)C2)CC1 (centres undefined) | -13.3% (inactive)
CCN(CC)CCN(C(=O)c1ccc2c(c1)CCCC2)c1nc2c(OC)cccc2s1 | -103% (active)
CN(Cc1ccccc1F)C(=O)C(Cc1ccccc1)NC(=O)c1ccccc1 (centres undefined) | 41.6% (inactive)
O=C(CN1C(=O)NC2(CCc3ccccc32)C1=O)NC1CCCCC1 (centres undefined) | -24.4% (inactive)
Cc1[nH]c2ccccc2c1C(=O)CN1CC(C)CC(C)C1 (centres undefined) | -3.3% (inactive)
CCOP(=O)(OCC)C(Cc1ccccc1)N=C(c1ccccc1)c1ccccc1 (centres undefined) | -6.96% (inactive)
CCN(CC)CCNC(=O)c1ccc(NC(=O)c2cc(-c3ccncc3)nc3ccccc23)cc1 | -11% (inactive)
Nc1cc(=O)c2[nH]cnc2[nH]1 | 15.5% (inactive)
C=CCC[C@@H](CCCCC)OC(=O)/C=C/[C@@H](O)[C@H](O)C[C@H](O)CC=C | 5.67% (inactive)
COc1cc(CN2CC(C)CC(C)C2)cc([N+](=O)[O-])c1O (centres undefined) | 17.6% (inactive)
O=C(/C=C/[C@H]1O[C@@H](n2ccc(=O)[nH]c2=O)[C@H](O)[C@@H]1O)NCc1ccccn1 | 9.97% (inactive)
CC1(C(=O)Nc2cccc3c2CCCC3)CCN1C(=O)CCc1ccc(Cl)cc1Cl (centres undefined) | 9.05% (inactive)
CCNC(=O)N1CCCC(C(=O)c2ccc(-c3ccccc3)cc2)C1 (centres undefined) | 10.6% (inactive)
O=C(N/N=C/c1ccoc1)c1ccc(Cl)cc1Cl | 9.92% (inactive)
CCCCn1nnnc1C1(C)CCC(=O)N1Cc1ccc(OC)c(OC)c1 (centres undefined) | 27.1% (inactive)
Cc1ccc(S(=O)(=O)N2CC3C(=O)C[C@@H](c4ccccc4Cl)N(S(=O)(=O)c4ccc(C)cc4)C3CC2c2ccccc2)cc1 (some centres undefined) | 9.92% (inactive)

Compound | max response, negative = inhibition
CCC(C)(C)n1nnnc1C(c1cccs1)N1CCN(Cc2ccccc2)CC1 (centres undefined) | -56.8% (active)
Cc1cccc(NC(=O)/C=C/c2ccc3c(c2)OCO3)n1 | -14.5% (inactive)
CCn1cc(C(=O)NCCCN2CCCCCC2)c(=O)c2cc(S(=O)(=O)N3CCc4ccccc4C3)ccc21 | -2.35% (inactive)
CN1OC[C@@H]2CN(S(=O)(=O)c3cccc(C(F)(F)F)c3)[C@H](c3ccc(-c4cc5ccccc5o4)cc3)C[C@@H]21 | -12% (inactive)
COC(=O)C[C@H]1C[C@@H]2c3cc(N(C)C)ccc3O[C@@H]2[C@H](CO)O1 | 17% (inactive)
O=C(NN=Cc1ccc2c(c1)CCC2)c1ccccc1O | 10.4% (inactive)
COc1ccc(/C=C(/NC(=O)c2ccc(C)cc2)c2nc3ccccc3[nH]2)cc1OC | -65.3% (active)
Cc1ccc(NC(=S)N(CCN2CCCCC2)Cc2ccco2)cc1C | -70.4% (active)
O=C(Nc1ccc2c(c1)OCCO2)C1c2ccccc2OCC(=O)N1Cc1ccccn1 (centres undefined) | 33.3% (inactive)
CN(C)C(=O)c1cccc(-c2cnc3c(NC=O)cc(-c4ccc(F)cc4)cn23)c1 | 95.3% (inactive)
COc1cc2c(cc1O)C(SC)=NC(C)(C)C2 | -89.4% (active)
O=C(CSc1ccc(Cl)cc1)NC1CC1 | 20.3% (inactive)
CC(C)CC1C(=O)N(Cc2cn(CC3CCCCC3)nn2)CCS(=O)(=O)N1Cc1ccc(-c2ccc(Cl)cc2)cc1 (centres undefined) | -20.8% (inactive)
CCOC(=O)N1CCN(C(=O)c2ccccc2N(Cc2ccccc2)S(=O)(=O)c2ccc(OC)cc2)CC1 | -17.6% (inactive)
COCCCNc1ccn2nc(-c3ccc(CC(C)C)cc3)cc2n1 | 31.5% (inactive)
Clc1ccc(-c2cccc3nccn23)cc1 | 0% (inactive)
CCCCCCCCNS(=O)(=O)CCNC1CCCCC1 | -69.1% (active)
O=[N+]([O-])c1ccc(CN2CC(N3CC=CC3)CS2(=O)=O)cc1 (centres undefined) | 9.3% (inactive)
CC(C)(C)NC(=O)C(CCc1ccccc1)n1c(=O)c(-c2ccccc2)nc2ccccc21 (centres undefined) | -66.1% (active)
O=C(CSc1nnc(-c2ccco2)n1-c1ccccc1)NCCc1ccccc1 | -54.3% (active)
C[C@H](CO)N1C[C@H](C)[C@@H](CN(C)C(=O)C2CCCCC2)OCc2cnnn2CCCC1=O | -18.3% (inactive)
CCCCN(C)CCC(=O)Nc1ccc(Cl)cc1 | -52.6% (active)
COc1ccc(CCNC(=O)CN(c2ccccc2)S(=O)(=O)c2ccccc2)cc1 | -3.43% (inactive)
Cc1ccc2nc(-c3ccco3)c(Cc3cccc(Cl)c3)n2c1 | -5.94% (inactive)

Compound | max response, negative = inhibition
COc1ccccc1N1CCN(Cc2cc(OC)c3c(c2)OCO3)CC1 | -91.2% (active)
O=C(Cn1c(=O)sc2ccccc21)Nc1ccc2c(c1)OCCO2 | 7.52% (inactive)
Cc1ccc(Cc2c(-c3ccccc3)nc3ccc(Cl)cn23)cc1 | 5.55% (inactive)
O=C(CO/N=C/c1ccccc1O)NNC(=O)c1ccccc1Cl | -53.5% (active)
Cc1ccccc1C(OCC(O)CN1CCCCC1CCO)c1ccccc1 (centres undefined) | -53.3% (active)
CCN(CC)C(=O)C1=C(C)N(Cc2ccc(OC)cc2)C(=O)C(CC(=O)NCCCCc2ccccc2)C1 (centres undefined) | 17.3% (inactive)
CCOC(=O)C1C(C)C(C(C)(C)C)N(S(=O)(=O)c2ccc(C)cc2)C1c1ccccc1 (centres undefined) | 15.8% (inactive)
Cc1cc(C(=O)NC2CC(C)(C)Cc3c2cnn3-c2ccccc2)n[nH]1 (centres undefined) | -0.849% (inactive)
CCOC(=O)N1CCN(S(=O)(=O)c2ccc(OC)cc2)CC1 | 3.43% (inactive)
N#Cc1cccc(NC(=O)COC(=O)c2ccccc2C(=O)c2ccc(Cl)c([N+](=O)[O-])c2)c1 | -50.7% (active)
Cc1ccc(OCCNC(=O)CN2C(=O)NC3(CCCC3)C2=O)cc1 | -22.9% (inactive)
Cc1cc(Br)cn2c(Cc3ccccc3C(F)(F)F)c(-c3ccc(Cl)cc3)nc12 | 3.99% (inactive)
CN1OC[C@@H]2CN(C(=O)c3ccc(-c4ccccc4)cc3)[C@H](c3ccc(-c4cccc(F)c4)cc3)C[C@@H]21 | -51.6% (active)
COc1cccc(CNc2nc(NCc3ccccc3OC)nc3ccsc23)c1 | 31.6% (inactive)
CCCCN1CC(N2CCN(Cc3cccc(C)c3)CC2)CS1(=O)=O (centres undefined) | 0.736% (inactive)
CC(=O)NN=C(C)c1ccc(NC(=O)C2CC2)cc1 | 3.77% (inactive)
CCCC(=O)C1CCN(Cc2ccccc2)CC1 | -29.3% (inactive)
Cc1ccc(/C=N/NC(=O)COc2ccccc2-c2ccccc2)cc1 | 25.4% (inactive)
N#Cc1ccc(OCC(=O)Nc2nc(-c3ccccn3)cs2)cc1 | -9.86% (inactive)
C[C@@H]1CN([C@@H](C)CO)C(=O)CCCn2cc(nn2)CO[C@H]1CN(C)S(=O)(=O)c1ccc(-n2cccn2)cc1 | -5.35% (inactive)
CCc1ccc(-c2nnn(Cc3nc4ccccc4s3)n2)cc1 | 12.9% (inactive)
CCc1nc2c(OCCOc3ccccc3)cccn2c1N(C)C(=O)c1ccc(OC)cc1 | -76.4% (active)
CSCc1nnc(NC(=O)c2ccc(S(=O)(=O)N3CCCCC3C)cc2)o1 (centres undefined) | -20% (inactive)
Cc1ccc(C)c(C(O)c2ncc(-c3cccc4ccccc34)[nH]2)c1 (centres undefined) | -3.53% (inactive)

Compound | max response, negative = inhibition
O=C(c1ccc(C(F)(F)F)cc1)N1CCC(=O)N([C@H](COCc2ccccc2)Cc2ccccc2)CC1 | -26.4% (inactive)
COc1cccc(-c2cc3nc(NCCOc4ccccc4Cl)n(C)c(=O)c3s2)c1 | 18.3% (inactive)
COC(=O)C1=C(C)NC2=C(C(=O)c3ccccc32)C1c1ccc(-c2ccc(C(=O)O)cc2)o1 (centres undefined) | -75.7% (active)
CCOc1ccc(CN2CCCN(C)CC2)cc1 | -29.1% (inactive)
COc1ccc(C(=O)OCC(=O)Nc2cc(C)on2)cc1F | 9.93% (inactive)
O=C(NCc1ccco1)C1(c2ccc(Cl)cc2)CCCC1 | -5.37% (inactive)
CCN(CC)CCCN=Cc1c(O)n(-c2ccc(C)cc2)c(=O)c2ccccc12 | 9.43% (inactive)
Cc1cccc(C)c1NC(=O)N1CC=C(n2c(=O)[nH]c3ccccc32)CC1 | 0% (inactive)
CNC(=S)Nc1ccc([N+](=O)[O-])cc1 | -17.8% (inactive)
CC(C)(C)N(CC#CCC(O)(c1ccccc1)C1CCCC1)CCO (centres undefined) | 11.7% (inactive)
CCSc1ncnc2c(C#N)c3n(c12)CCCCC3 | -10.2% (inactive)
NC(c1csc(NC(=O)Nc2ccccc2Oc2ccccc2)n1)c1ccccc1Cl (centres undefined) | 46.2% (inactive)
CCCN(CCC)CCNC(=O)c1cc2c(C)nc3ccccc3c2o1 | -52.4% (active)
Cc1ccc(S(=O)(=O)N[C@H]2CCC[C@@H]2O)cc1 | -12.4% (inactive)
CC1=C(C(=O)N(C)C)CC(CC(=O)NCCN2CCOCC2)C(=O)N1Cc1ccccc1 (centres undefined) | -7.58% (inactive)
Cc1ccc(C(=O)C[n+]2cc(-c3ccccc3)n3c2CCCCC3)cc1 | -4.64% (inactive)
Cc1ccc(S(=O)(=O)C(C#N)c2nc3ccccc3nc2N2CCCC2)cc1C (centres undefined) | 17.6% (inactive)
COc1cccc(CNC(=O)CCC2CCCN(Cc3ccc(OC(F)F)cc3)C2)c1 (centres undefined) | -23.3% (inactive)
O=C1[C@H]2[C@@H](c3ccc(C(F)(F)F)cc3)N[C@]3(CCCN(Cc4ccc(Br)cc4)C3=O)[C@H]2C(=O)N1Cc1ccccc1 | 29.8% (inactive)
COc1ccc(C(C)(O)c2nc(-c3cc(F)cc(F)c3)cs2)cc1 (centres undefined) | 2.54% (inactive)
Cc1cc2oc(=O)cc(CN(C)Cc3ccccc3)c2cc1Cl | 9.91% (inactive)
COC(=O)c1ccc2nc(-c3cccc(Br)c3)c(Cc3ccc(OC)cc3C)n2c1 | -25.6% (inactive)

Reference: PubChem BioAssay AID652054 (National Center for Advancing Translational Sciences (NCATS), 2013)
